Assay results reported in PubChem BioAssay (NCATS).
Several values for one entry are separate records, joined by “and”; a condition that tells them apart may be missing. Equal entries are not always repeated. Results filed as inconclusive are left out. Activity calls are given as the source filed them. Unless noted, calls follow the shape of the dose curve; as a rule, active = well fitted curve in the direction sought with a large enough effect; inconclusive = small, poorly fitted or top-dose-only effect, or another doubt; inactive = no such curve, though single readings can be large; an effect the other way counts as inactive or inconclusive.

How the values were obtained:
[1] = Cell Viability - MRC5 (AID 434; calls by dose curve;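 also: potency is read from the fitted curve at half-maximal effect; potency reflects cytotoxicity seen as loss of intracellular ATP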); conditions: MRC5 lung fibroblast viability, qHTS
In short: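 MRC5 normal human lung fibroblasts, 1500 cells/well, exposed to compound for 40 hr at 37 C. Cellular ATP was read by CellTiter-Glo luminescence; data normalized to DMSO and 100 uM tamoxifen, with AC50 from Hill fits.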

[2] = Cell Viability - HUV-EC-C (AID 542); conditions: HUV-EC-C endothelial cell viability, qHTS; series mostly up to 92.2 µM; also: % is scaled to controls: 0 for no effect and ±100 for the full control effect; nearly all actives have a fitted effect of over 35% in size
In short: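 HUV-EC-C human vascular endothelial cells, 1000/well, exposed to compound for 40 hr at 37 °C in complete medium. Intracellular ATP was read by CellTiter-Glo luminescence. AC50 came from Hill-equation fits of concentration-response data.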

[3] = Cellular Toxicity (caspase-3) HepG2 (AID 654); conditions: HepG2 caspase-3 activation, luminescence; series mostly up to 92.2 µM;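 also: cells exposed to compound for 16 hours before reading; 0% = DMSO alone and 100% = caspase signal from 100 µM tamoxifen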
In short: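 HepG2 cells (1500/well) were treated 16 h at 37 °C in complete medium, then caspase 3/7 activity was read by Caspase-Glo luminescence. Data were normalized to DMSO and 100 uM tamoxifen; AC50 came from Hill-equation fits of qHTS concentration-response.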

[4] = Cellular Toxicity (caspase-3) HUV-EC-C (AID 656); conditions: HUV-EC-C cells, caspase-3 activation (apoptosis); series mostly up to 92.2 µM
In short: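 qHTS; HUV-EC-C, 1000 cells/well; 5 hr settle, 16 hr cmpd, 37°C; Caspase-Glo 3/7, 20 min RT; luminescence. Norm: DMSO = 0%, tamoxifen 100 uM = 100%. Hill-fit AC50.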

[5] = Cellular Toxicity (caspase-3) SHSY5Y (AID 657); conditions: SH-SY5Y caspase-3 activation; series mostly up to 91.7 µM
In short: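 qHTS, SH-SY5Y, 1500 cells/well, 5 h pre-incubation 37 °C; compound 16 h 37 °C; Caspase-Glo 3/7 1 h RT; luminescence. Norm.: DMSO = 0, 10 uM staurosporine = 100%. Hill fit → AC50.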

[6] = Cellular Toxicity (caspase-3) Mesangial (AID 660); conditions: mesangial cells, normalized: DMSO 0%, 100 µM tamoxifen 100%; series mostly up to 91.7 µM
In short: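 Human renal glomerular mesangial cells, 1000/well, 5 h at 37 C before 16 h compound treatment. Caspase-Glo 3/7 luminescence after 20 min; normalized to DMSO and 100 uM tamoxifen, AC50 from Hill fit.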

[7] = Cellular Toxicity (caspase-3) SK-N-SH (AID 661); conditions: SK-N-SH caspase-3 activation, qHTS, DMSO as zero, staurosporine as full; series mostly up to 91.7 µM
In short: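 Human SK-N-SH neuroblastoma cells, 1500/well, were exposed to compounds for 16 hours at 37 °C. Caspase-Glo 3/7 luminescence was normalized to DMSO (basal) and 10 uM staurosporine (100%), and AC50 came from a Hill fit.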

[8] = Cellular Toxicity (caspase-3) H-4-II-E (AID 663); conditions: H-4-II-E rat hepatoma; Potency: caspase-3 activation; series mostly up to 92.2 µM;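 also: cells exposed to compound for 16 hr before readout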
In short: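 Rat hepatoma H-4-II-E cells (1500/well) plated 5 hr, then exposed to compound titrations for 16 hr at 37 °C. Caspase-Glo 3/7 luminescence read after 20 min at RT; data normalized to DMSO and 100 uM tamoxifen, AC50 from Hill fits.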

[9] = Cellular Toxicity (caspase-3) N2a (AID 665); conditions: N2a cells, luminescence, normalized: DMSO 0%, 10 µM staurosporine 100%; series mostly up to 92.2 µM;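 also: compound exposure lasted 16 h at 37 °C before readout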
In short: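 Mouse N2a neuroblastoma cells, 1500 per well, treated 16 h at 37 °C in complete medium; caspase-3/7 activity by Caspase-Glo luminescence after 1 h. Normalized to DMSO and 10 uM staurosporine; AC50 from Hill fits.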

[10] = Cellular Toxicity (caspase-3) NIH 3T3 (AID 666); conditions: NIH 3T3 caspase-3 activation, apoptosis/toxicity, 0% DMSO, 100% is 100 µM tamoxifen; series mostly up to 92.2 µM;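 also: caspase signal read after 16 h compound exposure; 0% = DMSO basal and 100% = 100 µM tamoxifen stimulation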
In short: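 Mouse NIH 3T3 fibroblasts (1000/well) treated 16 h at 37 C; caspase-3/7 activity measured by Caspase-Glo 3/7 luminescence after 20 min. Normalized to DMSO and 100 uM tamoxifen; AC50 from Hill fits.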

[11] = Cellular Toxicity (caspase-3) Renal Proximal Tubule (AID 667); conditions: renal proximal tubule cells, primary cells freshly taken from rat; Potency: caspase-3 activation; series mostly up to 91.7 µM;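 also: cells exposed to compound for 16 hours at 37 °C before detection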
In short: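 AC50 derived by standard Hill fit of concentration-response data, normalized between DMSO basal and 10 uM staurosporine as 100% stimulation. Cells: primary rat kidney proximal tubule, 16 h treatment at 37 °C.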

[12] = MultiTox-Fluor Cytotoxicity Assay - LYMP1-001 - Dead Cells (AID 946); conditions: LYMP1-001 lymphoblastoid cells, dead-cell protease fluorescence; series mostly up to 92.2 µM;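 also: 0% = DMSO and 100% = tetraoctylammonium bromide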
In short: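 LYMP1-001 lymphoblastoid cells (2500/well) treated 16 h at 37 C. Dead-cell protease cleavage of bis-AAF-R110 read at Ex/Em 485/520. Normalized to DMSO and 15 uM tetraoctylammonium bromide; AC50 from Hill fits.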

[13] = MultiTox-Fluor Cytotoxicity Assay - LYMP1-003 - Dead Cells (AID 961); conditions: LYMP1-003 lymphoblastoid cells, dead-cell protease fluorescence; series mostly up to 92.2 µM;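 also: 0% = DMSO and 100% = tetraoctylammonium bromide; nearly all actives have a fitted effect of over 70% in size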
In short: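 LYMP1-003 human lymphoblastoid cells (2500/well) exposed to compound 16 h at 37 C in complete medium; dead-cell protease read with bis-AAF-R110 fluorescence (Ex/Em 485/520) after 60 min at room temperature. Normalized to DMSO and 15 uM tetraoctylammonium bromide; AC50 from Hill fit.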

[14] = MultiTox-Fluor Cytotoxicity Assay - LYMP1-003 - Live Cells (AID 962); conditions: LYMP1-003 lymphoblastoid cells, MultiTox-Fluor live-cell protease fluorescence; series mostly up to 92.2 µM;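 also: 0% = DMSO only and full loss = 92 µM tetraoctylammonium bromide; cytotoxic hits lower the live-cell protease signal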
In short: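 LYMP1-003 lymphoblastoid cells, 2500/well in complete medium, treated 16 h at 37 C; live-cell protease cleavage of GF-AFC read by fluorescence (Ex/Em 405/510) after 60 min reagent; AC50 from Hill fits of concentration-response.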

[15] = Cell Viability - LYMP1-003 - Assay at 24 hr (AID 963); conditions: LYMP1-003 lymphoblastoid cell viability; series mostly up to 92.2 µM;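 also: plate controls were DMSO only for no effect and tetraoctylammonium bromide positive control for full effect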
In short: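 Human lymphoblastoid LYMP1-003 cells, 2500/well, treated 24 h at 37 C in complete medium. Viability read as intracellular ATP by CellTiter-Glo luminescence after 30 min at room temperature; AC50 from Hill-equation fits of qHTS concentration-response.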

[16] = Cell Viability - LYMP1-002 - Assay at 24 hr (AID 993); conditions: LYMP1-002 lymphoblastoid cells viability; series mostly up to 92.2 µM; also: % is scaled to controls: 0 for no effect and ±100 for the full control effect
In short: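 Human lymphoblastoid LYMP1-002 cells (2500/well) treated 24 h at 37 °C; viability as intracellular ATP by CellTiter-Glo luminescence. Tetraoctylammonium bromide as positive control; AC50 from Hill-equation fits of qHTS concentration-response.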

[17] = qHTS Assay for Identification of Small Molecule Inducers of Hypoxia Response (AID 2120; active = well fitted curve in the direction sought with a large enough effect in the signal ratio, with a control signal flat, not every such curve was filed as active; the % refers to the signal ratio; also: 0% is about no effect); conditions: hypoxia response reporter cells, beta-lactamase ratio readout; series mostly up to 104 µM
In short: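 HRE-bla ME-180 cells in Opti-MEM with 0.5% dialyzed FBS, pre-plated 4-5 h, then compound titration for 17 h at 37 degrees Celsius. CCF4 loaded 2.5 h at room temperature; 460/530 nm ratio gave %Activity and AC50 for induction.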

[18] = target: Peroxisome proliferator-activated receptor alpha (Homo sapiens) (UniProt Q07869); assay: qHTS assay for small molecule agonists of the peroxisome proliferator-activated receptor alpha (PPARalpha) signaling pathway (AID 651778); conditions: PathHunter PPARalpha complementation, chemiluminescence, 6 h; max response: hits give high values; also: % of control where 0% means no effect
Sequence of Peroxisome proliferator-activated receptor alpha (Homo sapiens) (Q07869 whole entry, looked up, the tested form may be a part): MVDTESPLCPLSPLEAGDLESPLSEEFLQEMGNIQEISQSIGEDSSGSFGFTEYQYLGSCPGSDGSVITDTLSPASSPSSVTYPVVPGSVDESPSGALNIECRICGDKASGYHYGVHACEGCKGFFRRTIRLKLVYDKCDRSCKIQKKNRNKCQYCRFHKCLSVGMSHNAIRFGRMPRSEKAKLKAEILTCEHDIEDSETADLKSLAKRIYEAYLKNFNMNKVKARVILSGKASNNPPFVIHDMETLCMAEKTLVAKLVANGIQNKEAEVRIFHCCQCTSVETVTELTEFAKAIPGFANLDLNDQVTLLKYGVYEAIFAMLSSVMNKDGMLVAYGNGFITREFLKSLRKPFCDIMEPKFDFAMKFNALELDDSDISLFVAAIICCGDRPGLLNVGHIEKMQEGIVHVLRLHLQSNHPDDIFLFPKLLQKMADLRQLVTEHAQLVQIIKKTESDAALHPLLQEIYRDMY
In short: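 Enzyme-fragment complementation assay in which ligand-bound PPARalpha translocates and forms an active enzyme that generates chemiluminescence. Cells were plated overnight, exposed to compound for 6 hr at 37 C, and then given detection reagent for 60 min at room temperature.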

[19] = qHTS assay for small molecule agonists of the antioxidant response element (ARE) signaling pathway measured by Nrf2-dependant transcriptional activity - cell viability counter screen (AID 720653; active = well fitted curve in the direction sought with a large enough effect in the repeat runs; an effect the other way counts as inactive or inconclusive; also: % is scaled to controls: 0 for no effect and ±100 for the full control effect); conditions: ARE-bla HepG2 viability, CellTiter-Glo ATP luminescence, 16 h; max response: hits give low values
In short: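 ARE-bla HepG2 cells treated with compounds for 16 h at 37C; this counter screen measures viability as intracellular ATP by CellTiter-Glo luminescence after 30 min at room temperature.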

[20] = qHTS assay for cell viability of the p53RE-bla HCT-116 cell line (AID 743292); conditions: p53RE-bla HCT-116 viability, ATP luminescence, 16 h; series mostly up to 95 µM; also: % is scaled to controls: 0 for no effect and ±100 for the full control effect; nearly all actives have a fitted effect of over 55% in size
In short: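 ATP-based luminescent viability (CellTiter-Glo, 30 min RT) after 16 h compound treatment at 37 C of p53RE-bla HCT-116 cells, seeded at 4,000 cells/well and rested 5 h before dosing.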

CC(=O)OC1CC(C)OC(C)O1 (stereo not given)
inactive: Potency [1] > 92 µM | Potency [2] | Potency [3] | Potency [4] | Potency [5] | outcome [6] | outcome [7] | Potency [8] | outcome [9] | outcome [10] | Potency [11] | Potency [12] | Potency [13] | Potency [14] | Potency [15] | Potency [16] | Potency [17] | max response [18] -4.25% and 0.0018% | max response [19] 6.75% and -0.741% | Potency [20]

C/C(Cl)=C/CCl
inactive: Potency [1] > 92 µM | Potency [2] | Potency [3] | Potency [4] | Potency [5] | outcome [6] | outcome [7] | Potency [8] | outcome [9] | outcome [10] | Potency [11] | Potency [12] | Potency [13] | Potency [14] | Potency [15] | Potency [16] | Potency [17] | max response [18] -4.68% | max response [19] 5.48% | Potency [20]

OCC(CBr)(CBr)CBr
inactive: Potency [1] > 92 µM | Potency [2] | Potency [3] | Potency [4] | Potency [5] | outcome [6] | outcome [7] | Potency [8] | outcome [9] | outcome [10] | Potency [11] | Potency [12] | Potency [13] | Potency [14] | Potency [15] | Potency [16] | Potency [17] | max response [18] 1.63% | max response [19] -12.4% | Potency [20]

OC1CCCCC1
inactive: Potency [1] > 92 µM | Potency [2] | Potency [3] | Potency [4] | Potency [5] | outcome [6] | outcome [7] | Potency [8] | outcome [9] | outcome [10] | Potency [11] | Potency [12] | Potency [13] | Potency [14] | Potency [15] | Potency [16] | Potency [17] | max response [18] -5.19% | max response [19] 16.5% | Potency [20]

COc1cc(-c2ccc(N=C=O)c(OC)c2)ccc1N=C=O
inactive: Potency [1] > 92 µM | Potency [2] | Potency [3] | Potency [4] | Potency [5] | outcome [6] | outcome [7] | Potency [8] | outcome [9] | outcome [10] | Potency [11] | Potency [12] | Potency [13] | Potency [14] | Potency [15] | Potency [16] | Potency [17] | max response [18] 20.1% | max response [19] 21.7% and 2.99% | Potency [20]

CC(C)S
inactive: Potency [1] > 92 µM | Potency [2] | Potency [3] | Potency [4] | Potency [5] | outcome [6] | outcome [7] | Potency [8] | outcome [9] | outcome [10] | Potency [11] | Potency [12] | Potency [13] | Potency [14] | Potency [15] | Potency [16] | Potency [17] | max response [18] -0.0008% | max response [19] 14.7% | Potency [20]
